Measurements reported in PubChem BioAssay AID1259422 (The Scripps Research Institute Molecular Screening Center, 2018).
Values joined by “and” are separate entries in the source; they are usually repeats but may differ in a detail not shown here. Equal values may be shown once. The whole screen tested about 640,000 compounds, of which about 9,300 (1.5%) were called active. Many of the other results were omitted from the sample, so actives are more common in it than they were. A number with no mark means an inactive call. No stated cut-off is given here; in the data, active means inhibition above about 32%; inactive means the rest.

Test: TEAD-YAP interaction inhibition, primary screen, TEAD-YAP interaction inhibitor project, luminescence, HEK-TIYL cells (AID 1259422);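 further: 0% = median of test compound wells and 100% = reference inhibitor wells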
Conditions: TEAD-Gal4/YAP UAS-luciferase luminescence, at 9.12 µM, stronger effect = higher value

For Cc1ccccc1-n1c(SCC#N)nc2c(sc(=S)n2-c2ccccc2C)c1=O, which inhibition is on record?
The inhibition was -17.8%.

Which inhibition does the source give for CC(C)n1cnc2c(NCCOc3ccccc3)nc(-c3ccc(C(=O)NC4CC4)cc3)nc21 here?
The inhibition was 13.6%.

Which inhibition does the source give for O=C1c2ccccc2S(=O)(=O)N1c1ccc(Cl)cc1Cl here?
Its inhibition is 6.48%.

With CN(C)c1ccc(NC(=O)CSc2nc3cc4c(cc3cc2C#N)OCCO4)cc1 as the molecule, how does the inhibition read?
Its inhibition is 66.1% (active).

For Cc1ccc(Nc2c(Cc3ccccc3)c(C)c(C#N)c3nc4ccccc4n23)cc1, which inhibition is on record?
Its inhibition is -19.3%.

For Cc1ccc2c(c1)NC(=O)C(CC(=O)NCCN(C)C1CCCCC1)O2 (stereo not drawn), which inhibition is on record?
The inhibition was -13.3%.

Which inhibition does the source give for CC(C)n1cnc2c(NC3CCN(Cc4ccccc4)CC3)nc(Nc3ccc(N4CCOCC4)cc3)nc21 here?
The inhibition was 55.8% (active).

With Cc1nc(NCCCN2CCOCC2)cc(-c2ccccn2)n1 as the molecule, how does the inhibition read?
The inhibition was 5.82%.

Which inhibition does the source give for CC(=O)Nc1ccc(NC(=O)c2cc3nc(C)ccc3o2)cc1 here?
Its inhibition is 6.06%.

With O=C(COC(=O)c1cc2ccccc2oc1=O)c1ccc(I)cc1 as the molecule, how does the inhibition read?
Its inhibition is 3.37%.

For CS(=O)(=O)N(CC(=O)NCCC1=CCCCC1)c1ccc(OCc2ccccc2)cc1, which inhibition is on record?
Its inhibition is 5.23%.

With CCOc1ccc(C(=O)NC(=S)Nc2ccc(N3CCCCC3)cc2)cc1 as the molecule, how does the inhibition read?
The inhibition was -3.84%.

With O=[N+]([O-])/C=C\c1ccc(N2CCCCC2)cc1 as the molecule, how does the inhibition read?
Its inhibition is 31.3%.

With N#Cc1cc(-c2ccnc(Nc3ccc(-n4cnc(-c5ccccn5)n4)cc3)n2)cc(N2CCOCC2)c1 as the molecule, how does the inhibition read?
The inhibition was 43.5% (active).

For Cc1ccccc1-n1c(-c2ccc(Br)cc2)n[nH]c1=S, which inhibition is on record?
The inhibition was -9.56%.

For COc1cccc2cc(-c3nc(-c4ccc(C)cc4C)cs3)c(=O)oc12, which inhibition is on record?
The inhibition was 1.78%.

With O=C(Nc1cc(F)cc(F)c1)c1cccs1 as the molecule, how does the inhibition read?
Its inhibition is -5.52%.

With CC[C@H]1CN2CCc3cc(OC)c(OC)cc3[C@@H]2C[C@@H]1C[C@H]1NCCc2cc(OC)c(OC)cc21 as the molecule, how does the inhibition read?
The inhibition was 99.4% (active) and 101% (active).

With Cc1cc(C(=O)COC(=O)C(CC(C)C)NC(N)=O)c(C)n1Cc1cccs1 (stereo not drawn) as the molecule, how does the inhibition read?
The inhibition was 66.1% (active).

Which inhibition does the source give for O=C(CSc1cccc[n+]1[O-])Nc1nc2ccccc2s1 here?
The inhibition was 3.26%.

With CCOc1ccccc1C(=O)Nc1c(C(=O)Nc2ccccc2F)oc2cccnc12 as the molecule, how does the inhibition read?
The inhibition was 41.9% (active).

Which inhibition does the source give for CC(=O)CN1C(=O)c2ccccc2S1(=O)=O here?
The inhibition was -8.06%.

For Cc1cc(C)nc(/N=C(/NC(=O)c2ccc(F)cc2)Nc2ccc(F)cc2F)n1, which inhibition is on record?
Its inhibition is 2.84%.

With COc1ccc(-c2cc(C(=O)Nc3sc(C)c(C)c3C#N)c3ccccc3n2)cc1OC as the molecule, how does the inhibition read?
The inhibition was -0.22%.

For COc1ccc(/C=C2\C(=O)N(c3ccc(Cl)c(C(=O)O)c3)N=C2C)cc1Br, which inhibition is on record?
The inhibition was 0.17%.

With C/C(=N\NC(=O)c1cccc(Br)c1)c1cc2ccc(O)cc2oc1=O as the molecule, how does the inhibition read?
Its inhibition is -10.3%.

With COc1ccc(/C=N/N=C2/NC(=O)CS2)c(OC)c1 as the molecule, how does the inhibition read?
The inhibition was -13.7%.

With O=C1c2ccc(Br)cc2C(=O)N1CNc1cccc(F)c1 as the molecule, how does the inhibition read?
Its inhibition is 2.19%.

With COc1ccc(CN2CCN(Cc3cccnc3)CC2)cc1OCc1ccccc1 as the molecule, how does the inhibition read?
The inhibition was 8.2%.

For Cc1cc(N2CCCC2)nc(Nc2ccc(NC(=O)c3c(F)cccc3Cl)cc2)n1, which inhibition is on record?
The inhibition was 42% (active).

With COc1ccccc1N1CCN(C(=O)c2n[nH]c(=O)c3ccccc23)CC1 as the molecule, how does the inhibition read?
The inhibition was 59% (active).

For CCn1nc(C)c(CN2CCOc3ccc(C(O)c4cccnc4)cc3C2)c1C (stereo not drawn), which inhibition is on record?
Its inhibition is 36.6% (active).

Which inhibition does the source give for CC1(C)CC(=O)c2cc3c(N)c(C(=O)Nc4ccccc4Cl)sc3nc2C1 here?
The inhibition was -21.4%.
